Compounds with a hit are over-represented: about 4.7% of the library has one in this group of screens.
3CLpro inhibitor: SARS-CoV 3CLpro protease inhibition | P0C6X7 | recombinant SARS-CoV 3CLpro, quenched FRET peptide cleavage | inhibition, % at 6 µM | actives 0.14% (n = 290,000) | AID 1706; in the data active = inhibition above about 12%
RecA splice inh: blocks M. tuberculosis RecA intein splicing | P9WHJ3 | cell-free RecA intein splicing, fluorescence | inhibition, % (concentration not given with the values) | actives 0.75% (n = 290,000) | AID 2221; in the data active = inhibition above about 30%;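 note: 0% = vehicle wells and 100% = reference inhibitor control wells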
GDH-TPI counter-1: inhibits GDH-TPI coupling enzymes, artifact for Mtb FBA screen; GDH-TPI coupled enzyme counterscreen, NADH absorbance; inhibition, % at 4.8 µM; actives 1.2% (n = 360,000);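 note: 0% = DMSO wells and 100% = wells lacking the enzyme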
CCHF vOTU inh: CCHFV vOTU protease inhibition; inhibition, % at 11.5 µM; actives 0.55% (n = 370,000); Pep-AMC fluorescence; note: 0% = vehicle wells with enzyme and 100% = no enzyme wells
DUSP3 inh: blocks human VHR1 dual specificity phosphatase; recombinant VHR phosphatase, pNPP absorbance; actives 0.52% (n = 290,000); inhibition, % at 13.3 µM; P51452; in the data active = inhibition above about 50%
Target sequence (P51452 whole entry, looked up): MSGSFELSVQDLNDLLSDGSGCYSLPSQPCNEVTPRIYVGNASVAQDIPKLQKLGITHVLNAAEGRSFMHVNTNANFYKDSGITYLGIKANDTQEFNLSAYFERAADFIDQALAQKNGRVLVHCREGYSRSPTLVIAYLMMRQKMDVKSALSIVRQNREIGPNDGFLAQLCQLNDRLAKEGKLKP
FBA Mtb inh: inhibitors of M. tuberculosis fructose-bisphosphate aldolase; P9WQA3; purified M. tuberculosis FBA, fluorescence read-out; inhibition, % at 1 µM; actives 2.3% (n = 360,000); AID 588726; in the data active = inhibition above about 27%;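 note: 0% = vehicle and 100% = reference inhibitor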
Target sequence (P9WQA3 whole entry, looked up): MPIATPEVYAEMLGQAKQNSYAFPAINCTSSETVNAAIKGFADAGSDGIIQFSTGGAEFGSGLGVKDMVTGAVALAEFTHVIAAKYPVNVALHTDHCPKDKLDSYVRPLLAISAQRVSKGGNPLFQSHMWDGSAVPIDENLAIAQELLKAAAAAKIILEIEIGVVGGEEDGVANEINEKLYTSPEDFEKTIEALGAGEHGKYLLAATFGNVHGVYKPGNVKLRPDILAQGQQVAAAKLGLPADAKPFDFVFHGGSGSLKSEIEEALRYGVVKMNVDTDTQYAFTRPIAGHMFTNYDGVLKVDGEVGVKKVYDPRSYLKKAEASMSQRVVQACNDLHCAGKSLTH
Mtb FBA confirm: confirmation of M. tuberculosis fructose-bisphosphate aldolase inhibitors; shares compounds with FBA Mtb inh; actives 78% (n = 5,600); inhibition, % at 1 µM; purified M. tuberculosis FBA, fluorescence read-out; in the data active = inhibition above about 27%;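 note: 0% = vehicle wells and 100% = reference inhibitor wells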
GDH-TPI counter-2: counter-screen for M. tuberculosis FBA inhibitors: GDH-TPI coupled enzyme inhibition; GDH-TPI coupled enzyme counterscreen, fluorescence; inhibition, % at 1 µM; actives 81% (n = 5,600); shares compounds with FBA Mtb inh; in the data active = inhibition above about 10%
GDH-TPI dose: counter-screen for M. tuberculosis FBA inhibitors: GDH-TPI dose response; shares compounds with FBA Mtb inh; GDH-TPI coupled enzyme assay, fluorescence, artifact counterscreen; IC50, µM; actives 79% (n = 170); AID 652145; call rule not given here
Active calls of the source: *; nt = not tested or not shown; + = active, no number. Cut-off read from the data, not from the text of the source, unless noted: active = inhibition above about 30%; inactive = the rest.

SMILES | 3CLpro inhibitor | RecA splice inh | GDH-TPI counter-1 | CCHF vOTU inh | DUSP3 inh | FBA Mtb inh | Mtb FBA confirm | GDH-TPI counter-2 | others
CCCNC(=O)c1cn(CC)c2cc(N3CCN(C(=O)c4ccco4)CC3)c(F)cc2c1=O | 4 | -6 | 10 | -24 | 22 | 80* | 142* | 113*
Cc1cc(OC(C)C(=O)NCC(O)c2ccccc2)c2c3c(c(=O)oc2c1)CCC3 (stereo unspecified) | 3 | -3 | 13 | -39 | -6 | 77* | 32* | 35*
O=c1oc2ccccc2cc1-c1cn2cccnc2n1 | -2 | -18 | 45* | -38 | -1 | 29* | + | 196*
CCOC(=O)CN(c1ccccn1)S(=O)(=O)c1ccccc1 | -2 | 0 | 8 | -2 | 21 | 35* | -2 | -5
C[C@H](O)[C@@H]1C(=O)N2CCc3c([nH]c4cccc(-c5ccccc5)c34)[C@@H]2C[C@@H]1N(C)C(=O)OCc1ccccc1 | nt | nt | nt | -30 | nt | nt | nt | nt
O=c1ccc(-c2ccccc2)nn1Cc1ccc(F)cc1Cl | -1 | 11 | 6 | 18 | 14 | 2 | nt | nt
C=CCOC(=O)COc1ccc2c3c(c(=O)oc2c1)CCCC3 | nt | nt | 15 | -16 | nt | 40* | 62* | 41*
CCN1CCN(C(=O)COc2ccc3c(c2)C(=O)CC2(CCN(C(C)=O)CC2)O3)CC1 | 2 | -9 | -6 | -79 | -9 | 33* | 61* | 56*
COc1c(Cl)cccc1-c1cn2ccc(C)cc2n1 | -2 | -1 | 1 | -19 | 4 | 38* | 36* | 39*
CSCCC(N=C1NS(=O)(=O)c2ccccc21)C(=O)NCCc1ccccc1 (stereo unspecified) | 3 | 7 | 0 | 13 | 9 | -2 | nt | nt
CN(c1ccccc1)S(=O)(=O)c1ccc(C(=O)NCc2ccccn2)cc1 | -3 | 1 | -2 | -15 | 15 | 3 | nt | nt
CNC(=O)/C(C#N)=C/c1c(N2CCN(C)CC2)nc2c(C)cccn2c1=O | 1 | -230 | 17 | -28 | nt | 28* | 62* | 59*
CC1(C(=O)Nc2ccccc2)Cc2c(-c3ccc4c(c3)OCO4)ccnc2O1 (stereo unspecified) | nt | nt | 4 | 6 | nt | 48* | 24 | 10 | GDH-TPI dose=4.5*
O=C1c2cccc3cccc(c23)C(=O)N1Cc1ccccn1 | nt | nt | 17 | -7 | nt | 32* | 61* | 37*
Cc1ccc(C=Nc2ccccc2C(=O)Nc2ccccc2)cc1 | 1 | -4 | 7 | -55 | -2 | 39* | 136* | 103*
CN(C)c1cc2c3ccccc3n(C)c2cc1N | nt | nt | 15 | -36 | nt | 71* | 147* | 134*
C#CCNc1c2c(nc3ncnn13)CC(C)CC2 (stereo unspecified) | -4 | 1 | 3 | -11 | -1 | 5 | nt | nt
CCCCc1nc(C(N)=O)c2[nH]c(=O)n(-c3ccc(OC)cc3OC)c2n1 | 6 | -1 | 9 | nt | 14 | 3 | nt | nt
Nc1c(S(=O)(=O)c2cccs2)c2nc3ccccc3nc2n1Cc1ccccc1 | 1 | -2 | 18 | -18 | 15 | 54* | 0 | -3
N#Cc1c(-c2ccco2)cc(C2CC2)nc1N | -8 | -1 | 25 | -65 | 45 | 49* | 13 | -1 | GDH-TPI dose=2.6*
O=C(Nc1nnc(-c2ccncc2)s1)C1CCCO1 (stereo unspecified) | -3 | 2 | 26 | -32 | -10 | 82* | 15 | -6 | GDH-TPI dose=2*
C=C(C)CNC(=S)N/N=C/c1ccc(N2CCOCC2)cc1 | 3 | 1 | 42* | -64 | -7 | 53* | 53* | 52*
O=S1(=O)CCN(C2CCCC2)CC1 | nt | nt | 0 | 0 | nt | -4 | nt | nt
CCCCc1cc(=O)oc2cc(OCC(=O)N[C@@H](Cc3ccccc3)C(=O)O)ccc12 | -2 | 0 | 19 | -5 | 8 | 19 | nt | nt
O=S1(=O)N[C@@H](Cc2ccccc2)COc2cccc(N3CCC[C@@H]3CO)c21 | nt | nt | nt | 5 | nt | nt | nt | nt
SMILES | 3CLpro inhibitor | RecA splice inh | GDH-TPI counter-1 | CCHF vOTU inh | DUSP3 inh | FBA Mtb inh | Mtb FBA confirm | GDH-TPI counter-2 | others
COc1ccc(NC(=O)Cc2ccc(Cl)c(Cl)c2)cn1 | 3 | 7 | 2 | -12 | 13 | 1 | nt | nt
Cc1c(C)c2ccc(OCC(=O)N3CCN(C(=O)C4COc5ccccc5O4)CC3)cc2oc1=O (stereo unspecified) | 2 | 3 | 13 | -32 | -6 | 66* | 29* | 17*
CCc1cc(=O)oc2c(C)c(OCC(=O)N3CCC[C@@H]3C(=O)O)ccc12 | 0 | 4 | 8 | -7 | 25 | 58* | 11 | 6 | GDH-TPI dose=3*
COC(=O)c1sc(NC(=O)OCc2ccccc2)nc1CCNC(=O)OC(C)(C)C | nt | nt | nt | -8 | nt | nt | nt | nt
CCOC(=O)c1c(SCCN2CCCCC2)n(-c2ccccc2)c(=S)n(-c2ccccc2)c1=O | nt | nt | -1 | -1 | nt | 0 | nt | nt
Fc1ccccc1-c1nc2ncccc2o1 | 4 | 3 | -3 | -5 | 16 | 6 | nt | nt
CNC(=S)Nc1cc(C)ccc1OC(F)F | 4 | 1 | -10 | -3 | 8 | -1 | nt | nt
CCOc1ccc(N(CC(=O)NC2CCCCC2)C(=O)Cn2nnc(-c3ccc(C)o3)n2)cc1 | 1 | 3 | -7 | 9 | 30 | 0 | nt | nt
O=C1C=C(/C=C/c2ccccc2)C[C@@H](c2ccc(F)cc2)C1 | nt | nt | 15 | 7 | nt | -5 | nt | nt
CC(=O)c1sc2nc(SCC(=O)NCCc3ccccc3)[nH]c(=O)c2c1C | 2 | -2 | 53* | -4 | -6 | 29* | 77* | 73*
Nc1ccc(-c2nnc(-c3ccc(N)cc3)o2)cc1 | 0 | 3 | 36* | -56 | 14 | 74* | 92* | 82*
COc1cccc(C=Nc2ccccc2C(=O)Nc2ccccc2)c1O | 5 | 1 | 3 | -30 | -8 | 30* | 129* | 107*
O=C(O)Cn1c(=O)c(-c2ccccc2)nc2ccccc21 | 6 | -4 | 26 | -39 | -6 | 56* | 119* | 88*
Cc1coc2c1c(C)cc1oc(=O)c(CC(=O)NCCCCCC(=O)O)c(C)c12 | -2 | -2 | 2 | -59 | -16 | 62* | + | 175*
CC1(C)CC(=O)c2cc(OCC(=O)N3CCCCCC3)ccc2O1 | 4 | -6 | 0 | -104 | 3 | 46* | 88* | 95*
Cc1cc(C)c(C)c(S(=O)(=O)N2CCC(C(=O)N(C)Cc3nc4ccccc4c(=O)[nH]3)CC2)c1C | nt | nt | -4 | 6 | nt | 3 | nt | nt
CC1=CC2=NCC(O)CN2C=C1 (stereo unspecified) | 3 | -1 | -4 | -15 | -5 | 28* | 12 | -5 | GDH-TPI dose=9.3*

Bioassay records (PubChem)
